Source: PubChem BioAssay (NCI)
About 83,000 compounds went through this panel and 20% of them were active in at least one assay; those are over-represented in the sample as a whole.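 96-well plates, one dose, 48 hours. Percent growth reported; active if below 10.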 The source made the active and inactive calls.

Legend:
Assay in all cases: NCI-60 one-dose screen, 48 h (100 = growth as untreated, 0 = no growth, -100 = all killed)
HCT-15 colon = conditions: 10 µM unless noted
HT29 colon = conditions: 10 µM unless noted
SNB-75 CNS = conditions: 10 µM unless noted
SNB-19 CNS = conditions: 10 µM unless noted
U251 CNS = conditions: 10 µM unless noted
PC-3 prostate = conditions: 10 µM unless noted
SK-MEL-5 melanoma = conditions: 10 µM unless noted
UACC-62 melanoma = conditions: 10 µM unless noted
LOX IMVI melanoma = conditions: 10 µM unless noted
SK-MEL-28 melanoma = conditions: 10 µM unless noted
SK-MEL-2 melanoma = conditions: 10 µM
EKVX NSCLC = conditions: 10 µM unless noted
SN12C renal = conditions: 10 µM unless noted
UO-31 renal = conditions: 10 µM unless noted
TK-10 renal = conditions: 10 µM unless noted
ACHN renal = conditions: 10 µM unless noted
CAKI-1 renal = conditions: 10 µM unless noted
A498 renal = conditions: 10 µM unless noted
CCRF-CEM leukemia = conditions: 10 µM unless noted
MOLT-4 leukemia = conditions: 10 µM unless noted

Measured: growth

Cc1ccc(-c2nc3ccc(Cl)cn3c2NC2CCCCC2)o1
inactive: HCT-15 colon 66.8% | HT29 colon 48.4% | SNB-75 CNS 83.5% | SNB-19 CNS 97.4% | U251 CNS 86.8% | PC-3 prostate 45.4% | SK-MEL-5 melanoma 66.4% | UACC-62 melanoma 72.4% | LOX IMVI melanoma 103% | SK-MEL-28 melanoma 100% | SK-MEL-2 melanoma 88.9% | EKVX NSCLC 80.7% | SN12C renal 87.3% | UO-31 renal 58.5% | TK-10 renal 87.9% | ACHN renal 83.1% | CAKI-1 renal 60.6% | A498 renal 53.3% | CCRF-CEM leukemia 79.8% | MOLT-4 leukemia 43.4%

CCCCCCCC(=O)SCC/C=C/[C@@H]1CC(=O)NCc2cccc(n2)C2=N[C@@](C)(CS2)C(=O)N[C@@H](C(C)C)C(=O)N1
inactive: HCT-15 colon 75.3% | SNB-75 CNS 24.5% | SNB-19 CNS 38.6% | U251 CNS 13.7% | PC-3 prostate 26.9% | SK-MEL-5 melanoma 22.2% | SK-MEL-28 melanoma 37.1% | SK-MEL-2 melanoma 18.1% | EKVX NSCLC 51.3% | SN12C renal 55.7% | UO-31 renal 50.8% | TK-10 renal 12% | ACHN renal 59.6% | CAKI-1 renal 82.3% | CCRF-CEM leukemia 44.9% | MOLT-4 leukemia 17.5%
active: HT29 colon -6.83% | UACC-62 melanoma 0.721% | LOX IMVI melanoma -1.52%

O=C(NO)c1ccc(Cn2c(=O)n(CCc3ccccc3)c(=O)c3ccccc32)cc1
active: UACC-62 melanoma 3.79% | CCRF-CEM leukemia 4.6% | MOLT-4 leukemia 3.88%
inactive: HCT-15 colon 28.6% | HT29 colon 42.3% | SNB-75 CNS 54.3% | SNB-19 CNS 45.2% | U251 CNS 23.8% | PC-3 prostate 20.3% | SK-MEL-5 melanoma 34.8% | LOX IMVI melanoma 12.9% | SK-MEL-28 melanoma 13.4% | SK-MEL-2 melanoma 45.7% | EKVX NSCLC 38.8% | SN12C renal 38.5% | UO-31 renal 17.3% | TK-10 renal 43.4% | ACHN renal 25.8% | CAKI-1 renal 27.2% | A498 renal 12.7%

CCCCCCCC(=O)SCC/C=C/[C@@H]1CC(=O)NCc2cc(ccn2)C2=N[C@@](C)(CS2)C(=O)N[C@@H](C(C)C)C(=O)O1
inactive: SNB-75 CNS 31.8% | SNB-19 CNS 10.2% | PC-3 prostate 16.4% | EKVX NSCLC 19.9% | SN12C renal 21.9% | CCRF-CEM leukemia 39% | MOLT-4 leukemia 12.8%
active: HCT-15 colon 1.6% | HT29 colon 1.74% | U251 CNS -55.7% | SK-MEL-5 melanoma -95.3% | UACC-62 melanoma -56.8% | LOX IMVI melanoma -95.1% | SK-MEL-28 melanoma -24.7% | SK-MEL-2 melanoma -2.2% | UO-31 renal -10.5% | TK-10 renal -15.6% | ACHN renal -17.2% | CAKI-1 renal -54.4%

NC(=O)N1N=C(c2ccc(Cl)cc2)CC1c1cn(-c2ccccc2)nc1-c1ccc(Cl)cc1 (configuration not stated)
active: SNB-75 CNS -10.5%
inactive: HCT-15 colon 72% | HT29 colon 51.1% | SNB-19 CNS 44% | U251 CNS 46% | PC-3 prostate 52.8% | SK-MEL-5 melanoma 79% | UACC-62 melanoma 61.7% | LOX IMVI melanoma 55.9% | SK-MEL-28 melanoma 78.4% | SK-MEL-2 melanoma 74.3% | EKVX NSCLC 58.1% | SN12C renal 61.9% | UO-31 renal 21.5% | TK-10 renal 43.2% | ACHN renal 26.1% | CAKI-1 renal 67.7% | A498 renal 71.1% | CCRF-CEM leukemia 85.2% | MOLT-4 leukemia 62.9%

O=C(NCCO)Nc1ccc(-c2nc(N3CCOCC3)c3cccn3n2)cc1
inactive: HCT-15 colon 11.5% | HT29 colon 14.4% | SNB-19 CNS 18.3% | U251 CNS 18.3% | CCRF-CEM leukemia 27.4% | MOLT-4 leukemia 16.2%
active: SNB-75 CNS -31.9% | PC-3 prostate 9.72% | SK-MEL-5 melanoma -27.6% | UACC-62 melanoma -37.7% | LOX IMVI melanoma 4.86% | SK-MEL-28 melanoma -7.13% | SK-MEL-2 melanoma -9.19% | EKVX NSCLC 3.13% | SN12C renal 5.36% | UO-31 renal -18.2% | TK-10 renal -23.5% | ACHN renal 9.2% | CAKI-1 renal 9.37% | A498 renal -54.8%

C=C1C[C@H](O)[C@H](Br)C(C)(C)[C@@]12CCC(C)=C(Cl)C2
active: HCT-15 colon -4.29% | HT29 colon 3.04% | SK-MEL-5 melanoma -60.8% | UACC-62 melanoma -11.8% | LOX IMVI melanoma -5.6% | SK-MEL-2 melanoma 6.3% | MOLT-4 leukemia -8.16%
inactive: SNB-75 CNS 52.9% | SNB-19 CNS 40.7% | U251 CNS 20.4% | PC-3 prostate 16.6% | SK-MEL-28 melanoma 30.1% | EKVX NSCLC 13.5% | SN12C renal 22.6% | UO-31 renal 37.1% | TK-10 renal 31% | ACHN renal 24.2% | CAKI-1 renal 16.3% | CCRF-CEM leukemia 21.6%
